The results in this text go back to PubChem BioAssay (EPA / NIEHS).

The source made the active and inactive calls. How the source made its calls: active means hit-call score of the fitted dose curve at least 0.9, where 1 is the maximum; inactive means score below 0.9.

Read-out in assay [1]: Monokine induced gamma interferon (MIG), CXCL9 (gene 4283)
The experiment in a line: BSK_3C_MIG: BioMAP Diversity Plus: 3C Assay for Monokine induced gamma interferon (MIG) Biomarker Activity (AID 2283021).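 On AC50: MIG protein level measured by immunoassay in the treated endothelial cultures.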 The note with it: primary human endothelial cells (HUVEC); actives raise or lower the signal. An outline of the steps: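 Endothelial primary cells (human umbilical vein) are dosed with test chemical in the 3C system. MIG levels are measured by ELISA at 24 h and fitted in both directions relative to DMSO.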

The nature of assay [2]: BSK_3C_SRB: Viability Assessment in the BioMAP Diversity Plus: 3C Assay (AID 2283023).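 Further: fitted both ways against DMSO so a hit may be signal rise or drop.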 The following applies: primary human endothelial cells (HUVEC). Summed up: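 Overt cytotoxicity is gauged in parallel confluent HUVEC cultures by SRB total-protein staining at the time of biomarker measurement, 24 h after dosing. Gain or loss of signal is fitted versus DMSO.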
Read-out in assay [3]: Matrix Metallopeptidase 1 (MMP1), MMP1 (gene 4312)
The experiment in a line: BSK_BE3C_MMP1: BioMAP Diversity Plus: BE3C Assay for Matrix Metallopeptidase 1 (MMP1) Biomarker Activity (AID 2283024). The note with it: primary human bronchial epithelial cells; actives raise or lower the signal. Summed up: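 MMP1 signal, measured by ELISA after a 24 h chemical exposure of human primary bronchial epithelial cells, is analysed with bidirectional fitting using DMSO as negative control.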

The nature of assay [4]: BSK_3C_Vis: BioMAP Diversity Plus: 3C Assay for Morphology Visualization (AID 2283025).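 Further: fitted both ways so gain or loss versus DMSO counts.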 The following applies: primary human endothelial cells (HUVEC). Summed up: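 Morphology read by light microscopy serves as a background control for the multiplexed 3C assay in human umbilical vein endothelial cells, taken 24 h after dosing, with DMSO as the negative control and bidirectional curve fitting.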

Read-out in assay [5]: Pselectin, SELP (gene 6403)
The assay is described as follows: BSK_4H_Pselectin: BioMAP Diversity Plus: 4H Assay for Pselectin Biomarker Activity (AID 2283026). The note with it: primary human endothelial cells (HUVEC); actives raise or lower the signal. Summed up:
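Endothelial primary cells (human umbilical vein) are dosed, incubated 24 h, and assayed for surface P-selectin by ELISA; responses in either direction are fitted relative to the DMSO negative control.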

Assay [6] in a line: BSK_4H_SRB: Viability Assessment in the BioMAP Diversity Plus: 4H Assay (AID 2283027).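 Further: cells exposed to compound for 24 h before staining.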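 On AC50: curves fitted both ways versus DMSO so AC50 may be loss or gain.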 The note with it: primary human endothelial cells (HUVEC). An outline of the steps:
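HUVEC, 24 h post-dose; 10% TCA fix, 0.1% SRB stain, A560 nm. Total protein = overt cytotoxicity, parallel to biomarker read. Bidirectional fit vs DMSO baseline.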

Assay [7] is described as follows: BSK_BE3C_SRB: Viability Assessment in the BioMAP Diversity Plus: BE3C Assay (AID 2283028).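 On AC50: fitted both ways so AC50 may mark signal gain or loss versus DMSO.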 The following applies: primary human bronchial epithelial cells. An outline of the steps: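 SRB total-protein staining (0.1%, after TCA fixation) of chemically dosed human bronchial epithelial primary cells at 24 h; DMSO serves as the negative control for bidirectional curve fitting.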

Read-out in assay [8]: Thrombomodulin, THBD (gene 7056)
The assay is described as follows: BSK_3C_Thrombomodulin: BioMAP Diversity Plus: 3C Assay for Thrombomodulin Biomarker Activity (AID 2283029). The following applies: primary human endothelial cells (HUVEC); actives raise or lower the signal. Summed up: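 Endothelial cells from umbilical vein are dosed with test chemical and incubated 24 h. Thrombomodulin is then quantified by ELISA, with DMSO serving as negative control and activity baseline.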

Read-out in assay [9]: Urokinase-type plasminogen activator receptor (uPAR), PLAUR (gene 5329)
The assay is described as follows: BSK_4H_uPAR: BioMAP Diversity Plus: 4H Assay for Urokinase-type plasminogen activator receptor (uPAR) Biomarker Activity (AID 2283030). The following applies: primary human endothelial cells (HUVEC); actives raise or lower the signal. Summed up:
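Endpoint derived via bidirectional curve fitting against DMSO baseline; readout was ELISA detection of uPAR on umbilical vein endothelial cells at 24 h post-treatment, with SRB-stained parallel cultures assessing cytotoxicity.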

Read-out in assay [10]: Vascular endothelial growth factor receptor 2 (Homo sapiens) (UniProt P35968)
The experiment in a line: BSK_4H_VEGFRII: BioMAP Diversity Plus: 4H Assay for Vascular endothelial growth factor receptor 2 (VEGFR2) Biomarker Activity (AID 2283031).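 On AC50: cell-surface VEGFR2 protein level quantified by ELISA.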 The following applies: primary human endothelial cells (HUVEC); actives raise or lower the signal. An outline of the steps: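 In this multiplexed HUVEC system, biomarker ELISA was performed after 24 h chemical exposure. Parallel SRB staining (TCA fixation, 560 nm) tracked cytotoxicity; DMSO served as baseline.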

Read-out in assay [11]: Human Leukocyte Antigen - DR isotype (HLADR), HLA-DRA (gene 3122)
The experiment in a line: BSK_BE3C_HLADR: BioMAP Diversity Plus: BE3C Assay for Human Leukocyte Antigen - DR isotype (HLADR) Biomarker Activity (AID 2283032). The following applies: primary human bronchial epithelial cells; actives raise or lower the signal. An outline of the steps: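 Chemicals are dosed onto BE3C bronchial epithelial cultures of human origin and left 24 h. HLA-DR is then measured by ELISA, and the endpoint is fitted in both directions using DMSO as the activity baseline.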

Read-out in assay [12]: Vascular cell adhesion molecule 1 (VCAM1), VCAM1 (gene 7412)
The assay is described as follows: BSK_4H_VCAM1: BioMAP Diversity Plus: 4H Assay for Vascular cell adhesion molecule 1 (VCAM1) Biomarker Activity (AID 2283033).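 On outcome: cell-surface VCAM-1 protein measured by ELISA.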 The note with it: primary human endothelial cells (HUVEC); actives raise or lower the signal. Summed up:
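Chemicals are added to primary human umbilical vein endothelial cells. After 24 h, VCAM-1 levels are measured by ELISA. Values come from bidirectional fitting referenced to DMSO.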

Read-out in assay [13]: Interferon-gamma inducible Protein 10 (IP10), CXCL10 (gene 3627)
The experiment in a line: BSK_BE3C_IP10: BioMAP Diversity Plus: BE3C Assay for Interferon-gamma inducible Protein 10 (IP10) Biomarker Activity (AID 2283034). The following applies: primary human bronchial epithelial cells; actives raise or lower the signal. An outline of the steps: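 IP-10 quantified by ELISA serves as the endpoint. Cells: primary human bronchial epithelium, read 24 h after compound addition. Activity is derived by bidirectional fitting with DMSO as negative control.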

Read-out in assay [14]: Monokine induced gamma interferon (MIG), CXCL9 (gene 4283)
The assay is described as follows: BSK_BE3C_MIG: BioMAP Diversity Plus: BE3C Assay for Monokine induced gamma interferon (MIG) Biomarker Activity (AID 2283035).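 On outcome: MIG protein measured by ELISA in BE3C cultures after 24 h of dosing.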 The following applies: primary human bronchial epithelial cells; actives raise or lower the signal. Summed up: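 Dose cells (human primary bronchial epithelial), incubate 24 h, quantify MIG by ELISA, then fit concentration–response in both directions relative to DMSO control.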

Read-out in assay [15]: Transforming growth factor beta 1 (TGFb1), TGFB1 (gene 7040)
The experiment in a line: BSK_BE3C_TGFb1: BioMAP Diversity Plus: BE3C Assay for Transforming growth factor beta 1 (TGFb1) Biomarker Activity (AID 2283036;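 on outcome: TGF-b1 protein level measured by ELISA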). The note with it: primary human bronchial epithelial cells; actives raise or lower the signal. An outline of the steps:
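Bronchial epithelial primary cells are treated with test chemical, then TGF-b1 is quantified by ELISA after 24 hours. Values derive from bidirectional fitting against DMSO, with cytotoxicity checked by SRB staining in parallel cultures.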

Read-out in assay [16]: Plasminogen activator inhibitor-1 (PAI1), SERPINE1 (gene 5054)
The experiment in a line: BSK_BE3C_PAI1: BioMAP Diversity Plus: BE3C Assay for Plasminogen activator inhibitor-1 (PAI1) Biomarker Activity (AID 2283037). The following applies: primary human bronchial epithelial cells; actives raise or lower the signal. Summed up: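 Values derive from bidirectional fitting against DMSO baseline of PAI-1 levels, measured by ELISA in human bronchial epithelial cells 24 h after compound addition.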

Read-out in assay [17]: urokinase plasminogen activator (uPA), PLAU (gene 5328)
The experiment in a line: BSK_BE3C_uPA: BioMAP Diversity Plus: BE3C Assay for urokinase plasminogen activator (uPA) Biomarker Activity (AID 2283038).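 On outcome: uPA protein level quantified by ELISA in cell cultures; uPA read one day after compound addition.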 The following applies: primary human bronchial epithelial cells; actives raise or lower the signal. Summed up:
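Using confluent primary human lung bronchial epithelial cultures, we dosed chemicals, waited 24 h, then ran a uPA ELISA, fitting bidirectionally against DMSO.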

Read-out in assay [18]: Urokinase-type plasminogen activator receptor (uPAR), PLAUR (gene 5329)
The experiment in a line: BSK_BE3C_uPAR: BioMAP Diversity Plus: BE3C Assay for Urokinase-type plasminogen activator receptor (uPAR) Biomarker Activity (AID 2283039).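 Further: uPAR protein level measured by ELISA on the cells; cells exposed to compound for one day before measurement.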 The following applies: primary human bronchial epithelial cells; actives raise or lower the signal. Summed up: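 Steps: dose human primary bronchial epithelial cells, incubate 24 h, measure uPAR by ELISA, then fit gain- or loss-of-signal response bidirectionally relative to DMSO.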

Read-out in assay [19]: Interleukin-6 (IL6), IL6 (gene 3569)
The assay is described as follows: BSK_CASM3C_IL6: BioMAP Diversity Plus: CASM3C Assay for Interleukin-6 (IL6) Biomarker Activity for (AID 2283040). The note with it: primary human coronary artery smooth muscle cells; actives raise or lower the signal.

The AC50 is the concentration at which the activity in the assay is half-maximal. On to `OC(c1ccc(Cl)cc1)(c1ccc(Cl)cc1)C(Cl)(Cl)Cl`, for which the AC50 is 30.3 µM (active) in [1]; 21.2 µM (active) in [2]; 34.1 µM (active) in assay [3]; 16.3 µM (active) in assay [4]; 17.3 µM (active) in [5]; 28.6 µM (active) in assay [6]. For the same molecule, the AC50 in assay [7] was 12.9 µM (active); in assay [8] it was 0.258 µM (active); in assay [9], 31.4 µM (active); in assay [10], 20 µM (active); in assay [11], 11.5 µM (active); in assay [12], 28.3 µM (active). For the same molecule, the AC50 is 12.2 µM (active) in assay [13], 14.5 µM (active) in [14], 31.2 µM (active) in assay [15] and 13.9 µM (active) in assay [16]. The result in [17], in [18] and in assay [19] was inactive.
For the molecule `O=C1C2CC=CCC2C(=O)N1SC(Cl)(Cl)Cl` (centres undefined), the result in assay [1], in [2], in [6], in assay [7], in [8] and in assay [9] was inactive. Further, the outcome in assay [10], in [12] and in assay [18] was inactive. In addition, the AC50 in assay [3] is 12.1 µM (active); in assay [4], 39 µM (active); in assay [5], 23.9 µM (active); in assay [11] it was 12.3 µM (active); in assay [13] it was 11.9 µM (active); in [14], 13.5 µM (active). The AC50 is 12.7 µM (active) in assay [15], 12.4 µM (active) in assay [16], 11.5 µM (active) in [17] and 30.9 µM (active) in assay [19].
For the molecule `CCOc1nc(F)cc2nc(S(=O)(=O)Nc3c(Cl)cccc3Cl)nn12`, the result in assay [1], in [2], in [3], in [4], in [5] and in assay [6] was inactive. The result in assay [7], in [8], in [9], in assay [10], in [12] and in assay [14] was inactive. The outcome in [15], in assay [17], in [18] and in [19] was inactive. The figures for the AC50 in [11], in [13] and in assay [16] were 27.9 µM (active), 31.4 µM (active) and 20.9 µM (active), respectively.
As for `C=C(C)CN(CC)c1c([N+](=O)[O-])cc(C(F)(F)F)cc1[N+](=O)[O-]`, the result in assay [1], in [3], in [5], in [6], in [7] and in assay [8] was inactive. Further, the result in assay [9], in assay [10], in assay [11], in assay [12], in [13] and in assay [14] was inactive. Also, the result in assay [15], in assay [16], in assay [17], in [18] and in assay [19] was inactive. For the same molecule, the values for the AC50 in assay [2] and in [4] were 30 µM (active) and 20 µM (active), respectively.
On to `CCCCC(O)(Cn1cncn1)c1ccc(Cl)cc1Cl` (centres undefined), for which the outcome in [1], in [2], in assay [4], in [5], in assay [7] and in assay [8] was inactive. Besides, the outcome in assay [9], in assay [10], in assay [12], in assay [14], in assay [15] and in assay [16] was inactive. In addition, the outcome in assay [17], in assay [18] and in assay [19] was inactive. Further, the AC50 was 12.8 µM (active) in assay [3], 14.3 µM (active) in assay [6], 16 µM (active) in assay [11] and 26.8 µM (active) in assay [13].
As for `Cc1c(COC(=O)[C@@H]2[C@H](/C=C(\Cl)C(F)(F)F)C2(C)C)cccc1-c1ccccc1`, the result in [1], in assay [3], in assay [6], in [7], in [9] and in [10] was inactive. Besides, the result in assay [11], in [13], in assay [14], in [15], in [16] and in assay [17] was inactive. Besides, the result in assay [18] and in assay [19] was inactive. Also, the AC50 in [2] was 11.7 µM (active); in assay [4], 0.28 µM (active); in [5], 12.3 µM (active); in assay [8], 4.98 µM (active); in assay [12], 3.91 µM (active).
